Laboratory results as given in PubChem BioAssay AID493169 (National Center for Advancing Translational Sciences (NCATS), 2011).
Records with an inconclusive call do not appear. Where a call stands in place of a potency, no number is given. Activity calls are given as the source filed them. Calls follow the shape of the dose curve; as a rule, active = well fitted inhibition curve with a large enough effect; inconclusive = small, poorly fitted or top-dose-only effect; inactive = flat fitted curve, though single readings scatter.
Potency is read from the fitted curve at half-maximal effect.

Assay: CHOP2 Reporter Counterscreen Assay for Inhibitors of Ubiquitin-specific Protease USP2a;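 also: activated enterokinase alone at 50 pM in a cell-free format rather than USP2a or CHOP2; nearly all actives have a fitted effect of over 55% in size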
Details: purified enterokinase, fluorogenic substrate, 485/531 nm; series mostly up to 38.3 µM
Procedure, shortened: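 Fluorescence (485/531 nm) read 10 min after adding 25nM reporter substrate to 50 pM activated EK preincubated 30 min RT with compound; Tris pH 8.0/CaCl2/CHAPS buffer. Data normalized to buffer-alone inhibition; concentration-response curves fitted.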
With Cc1noc(/C=C/NCc2cccnc2)c1S(=O)(=O)N(C)CC(=O)N1CCc2ccccc21 the Potency was “inactive”. In the case of CCOc1ccc(CCn2c(-c3ccco3)nc3ccccc3c2=O)cc1OCC, the Potency is reported as “inactive”. In the case of CCCCCCCCCCCCCCCC[N+](C)(C)CCN(Cc1ccc(OC)cc1)c1ncccn1, the Potency is reported as 10 µM (active). For CCCn1c(C)cc(C)c(C#N)c1=O, the Potency was “inactive”. In the case of CCOC(=O)N1CCN(C(=O)CN(c2ccc(Oc3ccccc3)cc2)S(C)(=O)=O)CC1, the Potency is reported as “inactive”. With COc1ccc(-c2[nH]ncc2/C=C(/C#N)C(=O)NC2CCCCC2)cc1 the Potency was “inactive”. For CCC(C(=O)NCc1ccccc1OC)n1nc(C)n2c(cc3occc32)c1=O (stereo not given), the Potency was “inactive”. For COc1ccc(NC(=O)c2cc(-c3ccco3)nc3ccccc23)cc1S(=O)(=O)N1CCOCC1, the Potency was 5.62 µM (active). For O=C1Nc2ccccc2SC(c2ccccc2)C1O (stereo not given), the Potency was 7.94 µM (active). For Cc1c(NC(=O)C2CCCN(S(=O)(=O)c3cnc[nH]3)C2)c(=O)n(-c2ccccc2)n1C (stereo not given), the Potency was “inactive”. In the case of CCCCCCCCCCC[N+](C)(C)CC/C=C1/c2ccccc2Sc2ccc(Cl)cc21, the Potency is reported as 11.2 µM (active). In the case of Cc1cccc(NCc2nc(-c3ccccc3)no2)c1, the Potency is reported as “inactive”. With O=C(Nc1ccc(S(=O)(=O)Nc2ncccn2)cc1)c1ccc(S(=O)(=O)N2CCCC2)cc1 the Potency was “inactive”. With COc1ccc(NC(=O)CN(Cc2ccccc2)S(C)(=O)=O)cc1 the Potency was “inactive”. For CSCCC(NC(=O)c1cc(C(C)(C)C)oc1C)C(=O)O (stereo not given), the Potency was “inactive”. With Cc1cc(C)n(C(=O)c2cccc(S(=O)(=O)N3CCCC3)c2)n1 the Potency was “inactive”. With N#Cc1cc(Sc2ccccn2)c(Sc2ccccn2)cc1C#N the Potency was “inactive”. With C(=N\N(c1ccccc1)c1ccccc1)/c1ccccn1 the Potency was “inactive”. For CC(C)(C)C1CCC(=NNC(=O)CN(c2ccccc2)S(C)(=O)=O)CC1 (stereo not given), the Potency was “inactive”. With O=C(CCCN1C(=O)c2ccccc2C1=O)NC1=NCCS1 the Potency was “inactive”. With Cc1cc(C(=O)Nc2ccccc2N2CCOCC2)c2ccccc2n1 the Potency was “inactive”. For O=C(COC(=O)c1c2c(nc3ccccc13)/C(=C/c1ccco1)CC2)NC1CCCC1, the Potency was 2 µM (active). In the case of CCOC(=O)c1[nH]c2ccc(OC)cc2c1NC(=O)CCN1CCCC(C)C1 (stereo not given), the Potency is reported as “inactive”. For C=CCn1c(NCc2cc(C)ccc2O)nc2ccccc21, the Potency was “inactive”. With Cc1ccc(C=Nc2ccccc2C(N)=O)cc1 the Potency was “inactive”. In the case of CCn1nc(C(=O)N[C@@H](CCSC)c2nc3ccccc3[nH]2)c2ccccc2c1=O, the Potency is reported as “inactive”. With Cc1c(C(=O)Nc2ccc3c4c(cccc24)CC3)cccc1[N+](=O)[O-] the Potency was “inactive”. In the case of COc1ccc(N(C(=O)C(C)C)S(=O)(=O)c2ccc(Cl)cc2)cc1, the Potency is reported as “inactive”. With COc1cc(C(c2c(C)[nH][nH]c2=O)c2c(C)[nH][nH]c2=O)ccc1OCc1ccc([N+](=O)[O-])cc1 the Potency was “inactive”. In the case of COc1cc(C)c(S(=O)(=O)NCc2ccc3c(c2)OCO3)cc1C, the Potency is reported as “inactive”. In the case of O=C(O)CC1(CC(=O)Nc2ccc3ccccc3c2)CCCCC1, the Potency is reported as “inactive”. With O=C(NN=Cc1ccc(N2CCOCC2)s1)c1ccc([N+](=O)[O-])cc1 the Potency was “inactive”. For CCCOc1ccc(N2C(=O)CC(NCCc3ccc(S(N)(=O)=O)cc3)C2=O)cc1 (stereo not given), the Potency was “inactive”. With Cc1ccc(C)c(S(=O)(=O)c2c(N)n(/N=C/c3ccco3)c3nc4ccccc4nc23)c1 the Potency was “inactive”. For CC(C)(C)C(=O)Nc1c2c(nc3c1CCC3)CCCC2, the Potency was “inactive”. In the case of CC(C)(C)OC(=O)C[C@H]1C/C=C\C[C@H](CC(=O)N(CCO)Cc2ccccc2)C(=O)NC[C@H](c2ccccc2)OC1=O, the Potency is reported as “inactive”. In the case of CCOC(=O)C1CCCN(CC(=O)Nc2c(C(=O)OC)[nH]c3ccc(C)cc23)C1 (stereo not given), the Potency is reported as “inactive”. For O=C(CSCCO)Nc1cccc2ccccc12, the Potency was “inactive”. In the case of Cc1cccn2c(=O)c3cc(C(=O)NCCN4CCOCC4)c(=N)n(CCN4CCOCC4)c3nc12, the Potency is reported as “inactive”. In the case of Cn1nc(CC(=O)NCc2ccc(F)cc2)c2ccccc2c1=O, the Potency is reported as “inactive”.
